Measurements published in PubChem BioAssay (EPA / NIEHS).
Records with an inconclusive call do not appear. Calls of active or inactive are those of the source. Rule for the calls, unless noted: active = hit-call score of the fitted dose curve at least 0.9, where 1 is the maximum; inconclusive = response in the unintended direction; inactive = score below 0.9.

How the values were obtained:
[1] = molecular target: human CYP1A2, CYP1A2 (gene 1544) (UniProt P05177); assay: NVS_ADME_hCYP1A2: NovaScreen (NVS) CYP450-related Enzyme Activity (ADME) Assay for human CYP1A2 (AID 2283102);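 for AC50: potency for inhibition since loss of fluorescence marks reduced CYP1A2 activity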
human CYP1A2, CYP1A2 (gene 1544), sequence (P05177 whole entry, looked up): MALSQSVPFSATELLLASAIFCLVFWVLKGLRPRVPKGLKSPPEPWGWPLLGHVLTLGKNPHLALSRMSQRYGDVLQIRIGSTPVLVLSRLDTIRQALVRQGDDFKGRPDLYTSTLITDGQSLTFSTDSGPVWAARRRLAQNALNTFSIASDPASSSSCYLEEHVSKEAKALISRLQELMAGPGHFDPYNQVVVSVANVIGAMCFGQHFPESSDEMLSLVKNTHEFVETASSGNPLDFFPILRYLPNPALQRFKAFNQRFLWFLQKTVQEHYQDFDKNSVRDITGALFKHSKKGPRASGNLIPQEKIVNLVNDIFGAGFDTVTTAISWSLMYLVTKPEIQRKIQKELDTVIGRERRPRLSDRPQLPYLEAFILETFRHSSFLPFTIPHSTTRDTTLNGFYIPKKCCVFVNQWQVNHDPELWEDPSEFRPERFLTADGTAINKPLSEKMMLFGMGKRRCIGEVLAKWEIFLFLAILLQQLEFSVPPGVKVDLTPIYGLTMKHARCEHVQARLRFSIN
In short: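 Fluorescence-intensity enzyme activity read-out, taken 0.5 h post-dosing, using insect-cell-derived recombinant CYP1A2 and specific fluorescent substrate. Acetonitrile served as negative control/baseline. Single-concentration duplicate screen at 10 uM, then concentration-response follow-up.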

[2] = molecular target: rat CYP2A1, Cyp2a1 (gene 24894) (UniProt P11711); assay: NVS_ADME_rCYP2A1: NovaScreen (NVS) CYP450-related Enzyme Activity (ADME) Assay for rat CYP2A1 (AID 2283114; active = hit-call score of the fitted dose curve at least 0.9, where 1 is the maximum; inactive = score below 0.9)
rat CYP2A1, Cyp2a1 (gene 24894), sequence (P11711 whole entry, looked up): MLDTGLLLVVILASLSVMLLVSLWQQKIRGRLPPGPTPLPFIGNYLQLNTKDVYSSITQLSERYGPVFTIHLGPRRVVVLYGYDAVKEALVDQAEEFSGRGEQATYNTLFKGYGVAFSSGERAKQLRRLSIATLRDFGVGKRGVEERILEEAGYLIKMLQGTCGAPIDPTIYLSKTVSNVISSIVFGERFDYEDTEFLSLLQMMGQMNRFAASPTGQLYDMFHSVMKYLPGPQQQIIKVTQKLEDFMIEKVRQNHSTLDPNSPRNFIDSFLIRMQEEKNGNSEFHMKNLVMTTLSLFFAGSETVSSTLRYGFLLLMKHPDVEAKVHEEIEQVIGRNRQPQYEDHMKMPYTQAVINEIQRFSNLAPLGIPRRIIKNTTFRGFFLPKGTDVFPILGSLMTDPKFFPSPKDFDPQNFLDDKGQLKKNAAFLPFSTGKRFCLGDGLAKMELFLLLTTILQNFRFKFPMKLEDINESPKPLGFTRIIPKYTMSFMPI
In short: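 Recombinant rat CYP2A1, cell-free, fluorogenic substrate turnover read by fluorescence intensity 0.75 h after dosing. Primary screen at 10 uM in duplicate; actives rerun as concentration-response up to 20 uM; loss of signal versus acetonitrile control.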

[3] = molecular target: human CYP2C8, CYP2C8 (gene 1558) (UniProt P10632); assay: NVS_ADME_hCYP2C8: NovaScreen (NVS) CYP450-related Enzyme Activity (ADME) Assay for human CYP2C8 (AID 2283104; active = hit-call score of the fitted dose curve at least 0.9, where 1 is the maximum; inactive = score below 0.9)
In short: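 Recombinant human CYP2C8 with fluorogenic substrate, 0.5 h, fluorescence intensity; signal loss fitted versus acetonitrile. Screened in duplicate at 10 uM, then actives run in concentration-response up to 20 uM.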

[4] = molecular target: human CYP2C9, CYP2C9 (gene 1559) (UniProt P11712); assay: NVS_ADME_hCYP2C9: NovaScreen (NVS) CYP450-related Enzyme Activity (ADME) Assay for human CYP2C9 (AID 2283108)
human CYP2C9, CYP2C9 (gene 1559), sequence (P11712 whole entry, looked up): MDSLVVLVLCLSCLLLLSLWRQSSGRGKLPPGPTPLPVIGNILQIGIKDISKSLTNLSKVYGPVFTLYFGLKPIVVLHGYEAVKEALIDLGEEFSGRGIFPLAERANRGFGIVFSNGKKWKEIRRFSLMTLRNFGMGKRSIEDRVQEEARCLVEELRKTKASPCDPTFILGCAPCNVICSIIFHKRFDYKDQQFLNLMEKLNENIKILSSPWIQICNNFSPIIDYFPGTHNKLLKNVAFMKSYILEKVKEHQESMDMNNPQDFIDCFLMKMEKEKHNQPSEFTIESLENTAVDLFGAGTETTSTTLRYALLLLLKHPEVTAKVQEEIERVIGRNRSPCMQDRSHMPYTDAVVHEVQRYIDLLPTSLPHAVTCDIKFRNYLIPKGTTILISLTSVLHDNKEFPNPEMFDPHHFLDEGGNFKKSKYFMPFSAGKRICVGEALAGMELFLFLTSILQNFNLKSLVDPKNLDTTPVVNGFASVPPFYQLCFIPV
In short: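 Fluorescence readout of CYP2C9 activity (SF9-expressed human enzyme) at 0.75 h. The primary screen used 10 uM in duplicate, with concentration-response follow-up for actives; acetonitrile was the negative control.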

[5] = molecular target: Cytochrome P450 3A4 (Homo sapiens) (UniProt P08684); assay: NVS_ADME_hCYP3A4: NovaScreen (NVS) CYP450-related Enzyme Activity (ADME) Assay for human CYP3A4 (AID 2283110)
Cytochrome P450 3A4 (Homo sapiens), sequence (P08684 whole entry, looked up): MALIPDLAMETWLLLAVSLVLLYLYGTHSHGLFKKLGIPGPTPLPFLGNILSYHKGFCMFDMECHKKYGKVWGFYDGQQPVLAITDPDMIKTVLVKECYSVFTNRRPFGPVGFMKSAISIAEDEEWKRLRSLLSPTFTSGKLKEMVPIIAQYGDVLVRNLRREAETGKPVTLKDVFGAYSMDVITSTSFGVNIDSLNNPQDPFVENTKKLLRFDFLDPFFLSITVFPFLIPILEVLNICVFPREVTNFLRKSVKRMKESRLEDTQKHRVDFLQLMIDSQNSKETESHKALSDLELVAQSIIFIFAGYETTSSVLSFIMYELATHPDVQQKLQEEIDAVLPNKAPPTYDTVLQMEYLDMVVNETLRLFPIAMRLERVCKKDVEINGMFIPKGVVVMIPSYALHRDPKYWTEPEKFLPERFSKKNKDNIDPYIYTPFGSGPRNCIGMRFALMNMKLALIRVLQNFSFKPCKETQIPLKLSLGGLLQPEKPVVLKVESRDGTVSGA
In short: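 Compounds were first screened in duplicate at 10 uM against recombinant CYP3A4 produced in insect cells, then actives were run in concentration series. Enzyme activity was measured by fluorescence after 0.33 hour, with acetonitrile as baseline.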

[6] = molecular target: rat CYP2C11, Cyp2c11 (gene 29277) (UniProt P08683); assay: NVS_ADME_rCYP2C11: NovaScreen (NVS) CYP450-related Enzyme Activity (ADME) Assay for rat CYP2C11 (AID 2283118)
rat CYP2C11, Cyp2c11 (gene 29277), sequence (P08683 whole entry, looked up): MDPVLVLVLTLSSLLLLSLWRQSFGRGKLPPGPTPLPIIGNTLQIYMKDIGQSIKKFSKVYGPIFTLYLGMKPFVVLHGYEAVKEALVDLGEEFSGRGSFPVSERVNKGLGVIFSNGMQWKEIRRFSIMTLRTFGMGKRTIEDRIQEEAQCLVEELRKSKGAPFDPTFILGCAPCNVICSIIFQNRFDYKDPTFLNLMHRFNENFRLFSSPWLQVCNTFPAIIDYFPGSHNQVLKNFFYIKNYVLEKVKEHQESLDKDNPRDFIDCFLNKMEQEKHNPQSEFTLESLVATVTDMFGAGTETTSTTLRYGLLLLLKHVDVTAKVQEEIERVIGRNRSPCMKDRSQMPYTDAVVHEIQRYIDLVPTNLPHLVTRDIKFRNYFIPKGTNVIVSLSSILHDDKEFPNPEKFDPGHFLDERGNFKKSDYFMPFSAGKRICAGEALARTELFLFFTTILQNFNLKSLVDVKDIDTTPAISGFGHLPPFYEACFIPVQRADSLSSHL
In short: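 Cell-free recombinant rat enzyme with fluorescent substrate; readout 0.33 h after dosing, loss of signal versus acetonitrile control. Initial duplicate single-point at 10 uM; actives rerun in concentration series.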

[7] = test system: rat CYP2C6, gene 293989; assay: NVS_ADME_rCYP2C6: NovaScreen (NVS) CYP450-related Enzyme Activity (ADME) Assay for rat CYP2C6 (AID 2283120)
In short: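 Cell-free recombinant rat CYP2C6 with fluorogenic substrate, read by fluorescence 1 h after dosing; acetonitrile as negative control. Primary screen at 10 uM in duplicate, actives then in concentration-response up to 20 uM.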

[8] = molecular target: rat CYP2D2, Cyp2d26 (gene 25053) (UniProt P10634); assay: NVS_ADME_rCYP2D2: NovaScreen (NVS) CYP450-related Enzyme Activity (ADME) Assay for rat CYP2D2 (AID 2283124)
rat CYP2D2, Cyp2d26 (gene 25053), sequence (P10634 whole entry, looked up): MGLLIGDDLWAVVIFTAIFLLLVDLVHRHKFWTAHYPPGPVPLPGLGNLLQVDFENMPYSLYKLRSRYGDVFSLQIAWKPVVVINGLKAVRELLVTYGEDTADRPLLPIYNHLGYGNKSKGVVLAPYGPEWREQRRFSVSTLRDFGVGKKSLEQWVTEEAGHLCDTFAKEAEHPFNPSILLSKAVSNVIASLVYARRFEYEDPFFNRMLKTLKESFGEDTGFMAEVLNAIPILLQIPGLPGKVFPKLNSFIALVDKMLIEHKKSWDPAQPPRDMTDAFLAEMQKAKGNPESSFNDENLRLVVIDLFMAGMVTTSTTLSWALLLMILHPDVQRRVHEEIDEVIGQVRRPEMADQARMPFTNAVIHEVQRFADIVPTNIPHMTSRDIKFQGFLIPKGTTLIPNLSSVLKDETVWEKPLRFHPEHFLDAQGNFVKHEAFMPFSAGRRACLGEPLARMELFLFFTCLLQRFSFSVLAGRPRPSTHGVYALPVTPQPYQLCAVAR
In short: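 Recombinant rat CYP2D2 in a cell-free fluorogenic activity assay, fluorescence read 0.75 h after dosing. Primary screen in duplicate at 10 uM; actives re-run singly in concentration-response to 20 uM, relative to acetonitrile.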

[9] = test system: rat CYP3A1, gene 25642; assay: NVS_ADME_rCYP3A1: NovaScreen (NVS) CYP450-related Enzyme Activity (ADME) Assay for rat CYP3A1 (AID 2283126)
In short: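 Cell-free recombinant CYP assay with fluorescent substrate, read 0.5 h after dosing. Screened at 10 uM in duplicate, hits at up to 20 uM in concentration-response; loss of signal versus acetonitrile baseline.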

[10] = molecular target: rat CYP3A2, Cyp3a2 (gene 266682) (UniProt P05183); assay: NVS_ADME_rCYP3A2: NovaScreen (NVS) CYP450-related Enzyme Activity (ADME) Assay for rat CYP3A2 (AID 2283128)
rat CYP3A2, Cyp3a2 (gene 266682), sequence (P05183 whole entry, looked up): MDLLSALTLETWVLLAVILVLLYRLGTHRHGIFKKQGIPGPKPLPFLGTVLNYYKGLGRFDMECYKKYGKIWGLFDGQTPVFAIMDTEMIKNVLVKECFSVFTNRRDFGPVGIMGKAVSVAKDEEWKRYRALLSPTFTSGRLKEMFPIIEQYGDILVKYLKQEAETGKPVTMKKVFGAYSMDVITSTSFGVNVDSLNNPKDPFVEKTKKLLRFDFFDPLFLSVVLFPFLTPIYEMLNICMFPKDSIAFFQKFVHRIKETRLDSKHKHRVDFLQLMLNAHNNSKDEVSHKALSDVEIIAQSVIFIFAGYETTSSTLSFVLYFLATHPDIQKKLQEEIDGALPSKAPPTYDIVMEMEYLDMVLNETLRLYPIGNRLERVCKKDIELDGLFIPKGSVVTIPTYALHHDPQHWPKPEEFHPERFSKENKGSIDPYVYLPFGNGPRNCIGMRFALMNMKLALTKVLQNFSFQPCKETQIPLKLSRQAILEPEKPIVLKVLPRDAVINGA
In short: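 Cell-free rat CYP3A2 enzyme assay with fluorescent substrate, read 0.5 h after dosing. Primary duplicate screen at 10 uM; actives run in concentration-response up to 20 uM, relative to acetonitrile baseline.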

[11] = molecular target: human Acetylcholinesterase (AChE), ACHE (gene 43) (UniProt P22303); assay: NVS_ENZ_hAChE: NovaScreen (NVS) Enzymatic Assay for human Acetylcholinesterase (AChE) (AID 2283129)
human Acetylcholinesterase (AChE), ACHE (gene 43), sequence (P22303 whole entry, looked up): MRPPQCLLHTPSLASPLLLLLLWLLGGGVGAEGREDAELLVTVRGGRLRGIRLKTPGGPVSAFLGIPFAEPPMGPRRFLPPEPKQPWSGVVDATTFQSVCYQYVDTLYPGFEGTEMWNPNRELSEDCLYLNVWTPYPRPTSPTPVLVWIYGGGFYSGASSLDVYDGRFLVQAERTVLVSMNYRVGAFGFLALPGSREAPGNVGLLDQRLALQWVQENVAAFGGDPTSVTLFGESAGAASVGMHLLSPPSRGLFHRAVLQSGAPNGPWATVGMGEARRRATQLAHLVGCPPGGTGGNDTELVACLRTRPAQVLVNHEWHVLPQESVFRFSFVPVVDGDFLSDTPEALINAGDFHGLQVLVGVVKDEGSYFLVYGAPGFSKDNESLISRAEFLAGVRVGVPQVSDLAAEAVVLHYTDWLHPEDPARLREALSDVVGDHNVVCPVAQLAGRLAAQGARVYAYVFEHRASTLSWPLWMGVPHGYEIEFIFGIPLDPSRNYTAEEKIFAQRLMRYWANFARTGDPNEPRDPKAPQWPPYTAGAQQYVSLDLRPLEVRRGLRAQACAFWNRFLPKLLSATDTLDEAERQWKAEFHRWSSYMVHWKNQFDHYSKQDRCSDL
In short: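 Cell-free colorimetric enzyme-activity assay; compounds read 0.33 hour after dosing, loss of signal vs DMSO baseline. Primary screen in duplicate at 25 uM single concentration, with active compounds retested in concentration series.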

[12] = molecular target: human CYP2D6, CYP2D6 (gene 1565) (UniProt P10635); assay: NVS_ADME_hCYP2D6: NovaScreen (NVS) CYP450-related Enzyme Activity (ADME) Assay for human CYP2D6 (AID 2283107)
In short: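 Fluorescence intensity read 1 h post-dosing; insect-cell-expressed recombinant protein with fluorogenic substrate, no cells. Activity is scored as signal loss relative to acetonitrile baseline, first at a single 10 uM concentration in duplicate, then as concentration series for confirmed actives.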

[13] = molecular target: rat CYP1A2, Cyp1a2 (gene 24297) (UniProt P04799); assay: NVS_ADME_rCYP1A2: NovaScreen (NVS) CYP450-related Enzyme Activity (ADME) Assay for rat CYP1A2 (AID 2283115)
In short: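 Cell-free recombinant rat enzyme with fluorogenic substrate, read by fluorescence intensity 1 hour after dosing. Loss of signal versus acetonitrile negative control; primary screen at 10 uM in duplicate, actives followed in concentration series.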

[14] = molecular target: rat CYP2C12, Cyp2c12 (gene 25011) (UniProt P11510); assay: NVS_ADME_rCYP2C12: NovaScreen (NVS) CYP450-related Enzyme Activity (ADME) Assay for rat CYP2C12 (AID 2283119)
In short: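 Cell-free recombinant rat CYP2C12 activity read by fluorescence 0.5 h after dosing; loss of signal versus acetonitrile control. Primary screen in duplicate at 10 uM; actives then run in concentration-response format.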

[15] = molecular target: rat CYP2D1, Cyp2d1 (gene 266684) (UniProt P10633); assay: NVS_ADME_rCYP2D1: NovaScreen (NVS) CYP450-related Enzyme Activity (ADME) Assay for rat CYP2D1 (AID 2283122)
rat CYP2D1, Cyp2d1 (gene 266684), sequence (P10633 whole entry, looked up): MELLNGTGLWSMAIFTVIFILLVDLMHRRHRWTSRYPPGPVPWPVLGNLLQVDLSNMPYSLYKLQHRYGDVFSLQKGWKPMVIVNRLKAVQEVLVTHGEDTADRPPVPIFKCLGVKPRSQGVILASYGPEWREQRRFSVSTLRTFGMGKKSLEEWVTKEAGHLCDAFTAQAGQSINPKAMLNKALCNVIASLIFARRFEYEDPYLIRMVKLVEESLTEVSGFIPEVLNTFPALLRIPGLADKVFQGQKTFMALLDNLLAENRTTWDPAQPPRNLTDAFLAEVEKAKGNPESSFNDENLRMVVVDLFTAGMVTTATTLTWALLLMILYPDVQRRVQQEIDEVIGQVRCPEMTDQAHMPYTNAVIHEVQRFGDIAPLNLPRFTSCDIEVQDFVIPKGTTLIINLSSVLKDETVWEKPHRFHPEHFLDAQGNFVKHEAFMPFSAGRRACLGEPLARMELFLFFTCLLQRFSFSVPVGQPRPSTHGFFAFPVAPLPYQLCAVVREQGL
In short: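 Cell-free fluorescence enzyme-activity assay on extracted rat CYP2D1 protein, read 0.75 h after dosing. Primary screen in duplicate at 10 uM; qualifying chemicals then run in concentration-response to 20 uM max, loss-of-signal versus acetonitrile baseline.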

CN(C)C(=O)Nc1cccc(C(F)(F)F)c1
AC50 [1]: 5.3 µM (active)
AC50 [2]: 4.33 µM (active)

CCC(CC)Nc1c([N+](=O)[O-])cc(C)c(C)c1[N+](=O)[O-]
outcome [1]: inactive

CCOC(=O)CC(SP(=O)(OC)OC)C(=O)OCC (stereo not given)
outcome [1]: inactive
outcome [3]: inactive
AC50 [4]: 1.98 µM (active)
outcome [5]: inactive
outcome [2]: inactive
AC50 [6]: 8.37 µM (active)
AC50 [7]: 5.32 µM (active)
outcome [8]: inactive
outcome [9]: inactive
outcome [10]: inactive
outcome [11]: inactive

COP(=O)(OC)OC(Br)C(Cl)(Cl)Br (stereo not given)
outcome [12]: inactive
outcome [4]: inactive
AC50 [11]: 3.67 µM (active)

CCCSP(=O)(OCC)Oc1ccc(Br)cc1Cl (stereo not given)
AC50 [1]: 5.19 µM (active)
AC50 [4]: 7.09 µM (active)
outcome [13]: inactive
AC50 [6]: 0.226 µM (active)
AC50 [7]: 8.28 µM (active)
AC50 [8]: 8.58 µM (active)
AC50 [9]: 9.45 µM (active)
AC50 [10]: 7.4 µM (active)
AC50 [11]: 7.93 µM (active)

FC(F)C(F)(F)OCC(Cn1cncn1)c1ccc(Cl)cc1Cl (stereo not given)
AC50 [1]: 4.85 µM (active)
AC50 [4]: 2.91 µM (active)
AC50 [5]: 6.4 µM (active)
AC50 [2]: 1.85 µM (active)
AC50 [6]: 0.732 µM (active)
AC50 [14]: 3.95 µM (active)
AC50 [7]: 1.68 µM (active)
AC50 [15]: 7.86 µM (active)
AC50 [8]: 5.52 µM (active)
AC50 [9]: 3.65 µM (active)
AC50 [10]: 5.51 µM (active)

C=C(C)[C@H]1Cc2c(ccc3c2O[C@@H]2COc4cc(OC)c(OC)cc4[C@@H]2C3=O)O1
outcome [5]: inactive
outcome [2]: inactive
AC50 [6]: 5.05 µM (active)
AC50 [10]: 2.88 µM (active)

COc1cccc(C(=O)NN(C(=O)c2cc(C)cc(C)c2)C(C)(C)C)c1C
outcome [4]: inactive
AC50 [9]: 0.331 µM (active)
AC50 [10]: 0.651 µM (active)

CCc1cccc(C)c1N(C(=O)CCl)C(C)COC (stereo not given)
AC50 [9]: 6.49 µM (active)
AC50 [10]: 6.68 µM (active)

CNC(=O)Oc1cccc2c1OC(C)(C)O2
AC50 [11]: 1.36 µM (active)

CC(=NC#N)N(C)Cc1ccc(Cl)nc1
AC50 [11]: 22.4 µM (active)

CCCCOC(=O)[C@@H](C)Oc1ccc(Oc2ccc(C#N)cc2F)cc1
AC50 [8]: 12.1 µM (active)

CN(C)NC(=O)CCC(=O)O
outcome [10]: inactive
